PubChem BioAssay AID489018 (Southern Research Specialized Biocontainment Screening …, 2010)
About 350 (15%) of roughly 2,300 compounds were called active. The list is a sample of the results. Potency and affinity values are given separately. Unmarked numbers belong to inactive results. How the calls were made is not given here.

Assay: HepG2 cell cytotoxicity, dose response, cytotoxicity control for non-replicating M. tuberculosis project (AID 489018);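 further: HepG2 human liver cells; 100% = vehicle-treated cells and 0% = background signal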
Settings: series mostly up to 20 µM; viability: at the top concentration

With `C=CCn1c(O)c(C2=c3ccccc3=NC2=O)c2ccccc21` as the compound, how does the “viability” value read?
The value was 109% [at 5 µM].

For `O=C1c2cc([N+](=O)[O-])cc3cc([N+](=O)[O-])cc(c23)C(=O)N1c1ccccn1`, which “viability” value is on record?
Its value is 95.9% [at 5 µM].

Which “viability” value does the source give for `CCCCNC(=O)COC(=O)c1cc(Br)ccc1Cl` here?
Its value is 101%.

Which “viability” value does the source give for `O=C(Nc1ncccn1)c1ccc([N+](=O)[O-])o1` here?
The value was 91%.

With `O=C(Nc1ccccn1)c1ccc([N+](=O)[O-])o1` as the compound, how does the “viability” value read?
Its value is 110%.

For `O=C(Nc1nc(-c2ccccn2)cs1)c1ccc([N+](=O)[O-])o1`, which “viability” value is on record?
Its value is 110% [at 5 µM].

Which “viability” value does the source give for `O=C(Nc1nccs1)c1ccc(-c2ccc(Cl)cc2)o1` here?
The value was 91.2%.

For `Cc1ccc(CNC(=O)c2ccc([N+](=O)[O-])o2)cc1`, which “viability” value is on record?
Its value is 86.4%.

With `O=C(Nc1cccnc1)c1ccc(-c2ccc(Cl)cc2)o1` as the compound, how does the “viability” value read?
The value was 101%.

For `CCOC(=O)c1cc(-c2csc(COc3ccc(Cl)cc3)n2)on1`, which “viability” value is on record?
The value was 96.1%.

With `Cc1cccc(NC(=O)COC(=O)CCc2c[nH]c3ccccc23)c1C` as the compound, how does the “viability” value read?
Its value is 109%.

With `CC(OC(=O)c1ccc2c(=O)n3c(nc2c1)CCCCC3)C(=O)Nc1ccc(Cl)cn1` (configuration not stated) as the compound, how does the “viability” value read?
Its value is 97.6%.

With `C=CCn1c(NC(=O)c2ccccc2)nc2ccccc21` as the compound, how does the “viability” value read?
The value was 102% [at 5 µM].

With `C/C(=N/NC(=O)c1ccncc1)C1=C(O)CC(C)(C)CC1=O` as the compound, how does the “viability” value read?
The value was 106% [at 5 µM].

For `C=Cc1cccc(NC(=O)COc2ccccc2)c1`, which “viability” value is on record?
Its value is 95.6%.

Which “viability” value does the source give for `Cc1ccc(NCCC(=O)c2cccs2)cc1Cl` here?
The value was 108%.

For `CCOC(=O)COc1ccc2c(c1)c(C(=O)OCC)c(C)n2CC`, which “viability” value is on record?
The value was 102%.

Which “viability” value does the source give for `Cc1cc(C)c2nc(/N=C(\N)NC(=O)Nc3ccccc3)nc(C)c2c1` here?
The value was 95.2%.

Which “viability” value does the source give for `NC(N)=Nc1nc(-c2ccccc2)c2ccccc2n1` here?
Its value is 102% [at 5 µM].

For `CCC(CC)c1nnc(NC(=O)c2ccc3ccccc3n2)s1`, which “viability” value is on record?
The value was 80.1%.

With `Cc1ccc(NC(=O)CO/N=C/c2ccccc2C)c(C)c1` as the compound, how does the “viability” value read?
Its value is 92.9%.

Which “viability” value does the source give for `CC(=O)CCC1CC(c2ccc(Cl)cc2)=NO1` (configuration not stated) here?
The value was 100%.

With `CCCCCCNC(=O)c1ccc(Br)o1` as the compound, how does the “viability” value read?
Its value is 102%.

With `COc1cccc2cc(C(=O)NCc3ccc(F)cc3)c(=N)oc12` as the compound, how does the “viability” value read?
The value was 119%.

For `O=[N+]([O-])c1cncc([N+](=O)[O-])c1Nc1ccccc1Cl`, which “viability” value is on record?
The value was 97.8% [at 5 µM].

For `Cc1cc(Br)ccc1OCC(=O)NNC(=O)c1cnccn1`, which “viability” value is on record?
Its value is 111% [at 5 µM].

With `Cc1ccc(C(=O)C=CNNC(=O)c2ccccc2)cc1` as the compound, how does the “viability” value read?
Its value is 98.9%.

With `Cc1nc(C(=O)Nc2ccccc2)sc1C(=O)Nc1ccccc1` as the compound, how does the “viability” value read?
Its value is 91%.

Which “viability” value does the source give for `CNC(=O)c1[nH]cnc1C(=O)Nc1ccc(Cl)cc1` here?
Its value is 98.1%.

Which “viability” value does the source give for `O=C(CN1CCOCC1)N/N=C/c1ccc(-c2ccc(Br)cc2)o1` here?
The value was 96.8%.

For `CCOCC(=O)Nc1ccc(C)c(Cl)c1`, which “viability” value is on record?
Its value is 99.3%.

For `O=C(Nc1ccccc1)c1ccc(Br)o1`, which “viability” value is on record?
Its value is 110% [at 5 µM].

With `CCC(C)(C)NC(=O)c1ccc(Br)o1` as the compound, how does the “viability” value read?
Its value is 110%.

Which “viability” value does the source give for `O=C(O)CCCCCN1C(=O)/C(=C\c2ccncc2)SC1=S` here?
Its value is 90.8%.

Which “viability” value does the source give for `CCn1c(-c2ccco2)nc2ccccc21` here?
Its value is 101%.

For `COc1cccc(COC(=O)c2sc3nc4n(c(=O)c3c2C)CCC4)c1OC`, which “viability” value is on record?
Its value is 106%.

With `Cc1cccc(NC(=O)c2ccc([N+](=O)[O-])s2)n1` as the compound, how does the “viability” value read?
The value was 79.6%.

Which “viability” value does the source give for `COc1ccc(NC(=O)c2cnc(SC)nc2)cc1` here?
The value was 87.5%.

With `Cc1ccccc1-n1sc2cc(F)ccc2c1=O` as the compound, how does the “viability” value read?
The value was 90.2%.

With `O=C(Nc1ccn(Cc2ccccc2)n1)c1ccc(F)cc1` as the compound, how does the “viability” value read?
Its value is 107% [at 5 µM].

With `CN(CCCCOc1ccc(F)cc1)Cc1ccccc1` as the compound, how does the “viability” value read?
Its value is 102%.

Which “viability” value does the source give for `O=C(CCN1C(=O)S/C(=C\c2ccc(F)cc2)C1=O)Nc1ccc(C(=O)O)c(O)c1` here?
The value was 102%.

With `FC(F)(Cl)c1nnc2ccc(Cl)nn12` as the compound, how does the “viability” value read?
Its value is 78%.

With `Cn1c(SCc2c(F)cccc2Cl)nc2c(c1=O)SCC2` as the compound, how does the “viability” value read?
Its value is 92.9%.

For `O=C(Oc1ccccc1)c1cc2ccccc2o1`, which “viability” value is on record?
The value was 110% [at 5 µM].

With `COC(=O)c1ccc2c(c1O)C(=O)c1ccccc1C2=O` as the compound, how does the “viability” value read?
The value was 102% [at 5 µM].

For `COc1ccc(-c2[nH]ncc2CN2CCCCCCC2)c(OC)c1`, which “viability” value is on record?
Its value is 97.7%.

For `Cc1noc2ncnc(Sc3ccccc3Cl)c12`, which “viability” value is on record?
The value was 111%.

For `O=C(N/N=C/c1ccc(Br)s1)c1ccncc1`, which “viability” value is on record?
The value was 90%.

Which “viability” value does the source give for `Cc1ccc(/C=N/NC(=O)c2ccncc2)s1` here?
The value was 107%.

For `O=C(Nc1nccs1)c1ccc2ccccc2c1`, which “viability” value is on record?
Its value is 91.4%.

Which “viability” value does the source give for `CC(C)(C)c1ccc(-c2nc(C#N)c(NCCCn3ccnc3)o2)cc1` here?
The value was 101%.

For `O=[N+]([O-])c1ccc(Nc2ccccc2O)c2nonc12`, which “viability” value is on record?
Its value is 98.6%.

With `O=[N+]([O-])c1ccc(Nc2ccccc2)c2nonc12` as the compound, how does the “viability” value read?
Its value is 109%.

With `C#CCSc1nnc(-c2ccc(C)cc2)o1` as the compound, how does the “viability” value read?
Its value is 93.6%.

Which “viability” value does the source give for `c1ccc(CNCCC(Cc2ccccc2)c2ccco2)cc1` (configuration not stated) here?
The value was 76.4%.

Which “viability” value does the source give for `O=C(Nc1ccc(Cl)cc1Cl)c1cccc(N2C(=O)C=CC2=O)c1` here?
Its value is 99.2%.

Which “viability” value does the source give for `c1ccc2[nH]c(NC3=NCCC3)nc2c1` here?
The value was 103%.

Which “viability” value does the source give for `Cc1cccc(OCCCCc2c(C)n[nH]c2C)c1` here?
The value was 89.6%.

With `O=C(NC(=S)N1CCN(Cc2ccc3c(c2)OCO3)CC1)c1ccc(Cl)cc1` as the compound, how does the “viability” value read?
The value was 83.1%.

Which “viability” value does the source give for `C/C(=N\NC(=O)CCCNc1ccc(C)cc1)c1ccccn1` here?
The value was 76.5% [at 5 µM].

Which “viability” value does the source give for `C/C(=N\Nc1cccc2cccnc12)c1ccccn1` here?
Its value is 82.3%.
